The whole screen tested about 310,000 compounds, of which about 14,000 (4.5%) showed an effect of 50% or more. Effects have a minus sign here. The sample as a whole holds a higher share of strong results than the screen did.
These compounds were tested against human ether-à-go-go-related gene (hERG) potassium channel (human, UniProt Q12809) (assay: primary screen, population patch clamp on CHO cells stably expressing hERG; higher = less effect of the substance).
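Note: peak tail current of the secondary pulse compared with the same well before compound.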

Chain of human ether-à-go-go-related gene (hERG) potassium channel (Q12809 whole entry, looked up): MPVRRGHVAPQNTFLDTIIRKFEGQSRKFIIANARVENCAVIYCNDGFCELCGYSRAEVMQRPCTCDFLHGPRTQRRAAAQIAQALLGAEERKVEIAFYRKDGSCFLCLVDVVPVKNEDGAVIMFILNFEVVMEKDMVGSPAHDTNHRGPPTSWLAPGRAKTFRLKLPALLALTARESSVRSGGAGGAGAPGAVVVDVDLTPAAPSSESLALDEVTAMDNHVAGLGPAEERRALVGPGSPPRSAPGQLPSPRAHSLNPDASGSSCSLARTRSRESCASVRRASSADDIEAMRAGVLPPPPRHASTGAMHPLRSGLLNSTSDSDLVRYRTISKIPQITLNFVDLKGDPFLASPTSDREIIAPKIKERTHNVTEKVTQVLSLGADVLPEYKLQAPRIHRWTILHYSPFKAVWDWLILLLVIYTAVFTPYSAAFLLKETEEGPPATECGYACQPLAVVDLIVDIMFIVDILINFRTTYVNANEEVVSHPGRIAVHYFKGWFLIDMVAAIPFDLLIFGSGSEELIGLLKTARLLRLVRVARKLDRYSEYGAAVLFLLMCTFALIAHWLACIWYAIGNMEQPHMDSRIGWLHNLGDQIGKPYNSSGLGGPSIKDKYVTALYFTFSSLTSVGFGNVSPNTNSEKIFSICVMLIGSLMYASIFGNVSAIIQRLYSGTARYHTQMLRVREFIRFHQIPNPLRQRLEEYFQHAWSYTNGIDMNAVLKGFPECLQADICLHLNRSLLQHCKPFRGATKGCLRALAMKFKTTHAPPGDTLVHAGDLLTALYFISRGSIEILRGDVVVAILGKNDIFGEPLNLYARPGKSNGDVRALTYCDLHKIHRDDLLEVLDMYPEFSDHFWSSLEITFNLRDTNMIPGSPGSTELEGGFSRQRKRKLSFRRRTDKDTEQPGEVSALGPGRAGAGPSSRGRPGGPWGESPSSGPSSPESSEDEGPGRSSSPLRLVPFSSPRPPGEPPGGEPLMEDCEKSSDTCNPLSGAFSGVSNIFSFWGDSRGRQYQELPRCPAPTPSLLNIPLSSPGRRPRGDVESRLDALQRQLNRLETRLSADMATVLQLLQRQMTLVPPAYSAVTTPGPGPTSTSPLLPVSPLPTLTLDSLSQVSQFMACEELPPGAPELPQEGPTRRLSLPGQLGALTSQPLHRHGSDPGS

Going from `COc1ccc(-c2nnn(CC(=O)N(C3CCCCC3)C(C)C(=O)NC3CCCC3)n2)cc1OC` (stereo not drawn) to `COc1ccc(N(C(=O)c2snc(C(N)=O)c2N)C(C(=O)NC2CCCC2)c2cccs2)cc1OC` (stereo not drawn), the “hERG current change (%, negative = inhibition) at 10uM” value rises from -22.1% to -1.74%.

First: COc1cccc(/C=N/NC(=O)CC2C(=O)NN=C2C)c1OC (stereo not drawn)
Second: CCOc1ccc(C2C(C(=O)NC)=C(C)Nc3nc4ccccc4n32)cc1OC (stereo not drawn)
The “hERG current change (%, negative = inhibition) at 10uM” value of the first is lower: 2.5% for the first, 11.9% for the second.

First: O=C(NCCN1C(=O)S/C(=C\c2cccnc2)C1=O)c1ccc([N+](=O)[O-])s1
Second: O=C(N/N=C1\CCS(=O)(=O)c2ccc(F)cc21)c1ccc([N+](=O)[O-])cc1
The “hERG current change (%, negative = inhibition) at 10uM” value of the first is higher: 5.15% for the first, -19.6% for the second.

Going from `C/C(CC(=O)N1CCCC1)=N\NC(=O)c1cc2ccccc2cc1O` to `CCC(CC)C(=O)Nc1cccc(/C(C)=N/NC(=O)c2ccccc2Cl)c1`, the “hERG current change (%, negative = inhibition) at 10uM” value rises from 4.98% to 6.73%.

Compared with `O=S(=O)(Nc1cc(S(=O)(=O)N2CCOCC2)ccc1N1CCCC1)c1cccs1`, `CC(=O)Nc1ccc(S(=O)(=O)N2CCCC2)cc1` is higher in “hERG current change (%, negative = inhibition) at 10uM” value: -4.49% for the first, 12.1% for the second.

First: Cc1cc(-c2nnco2)c(C)n1-c1ccccc1
Second: CCC(C)n1c(-c2ccco2)nc2nc3ccccc3nc21 (stereo not drawn)
The “hERG current change (%, negative = inhibition) at 10uM” value of the first is higher: -1.71% for the first, -3.86% for the second.

Compared with `COC(=O)C1=C(c2ccc(S(C)(=O)=O)cc2)C[C@@H]2CC[C@H]1N2C(=O)N1CCCCC1`, `Cc1ccc(-c2nnc(SCC(=O)Nc3ccc(S(=O)(=O)N4CCCCCC4)cc3)o2)cc1` is lower in “hERG current change (%, negative = inhibition) at 10uM” value: -1.44% for the first, -7.29% for the second.

Compared with `COc1ccccc1CCN1CCCC(CN(C)C(=O)CCC(=O)N(C)C)C1` (stereo not drawn), `COc1ccccc1CCN1CCCC(CN(C)C(=O)CCC(N)=O)C1` (stereo not drawn) is higher in “hERG current change (%, negative = inhibition) at 10uM” value: 9.14% for the first, 22.5% for the second.

Compared with `CSCCC(=O)N(C)CC1CCN(CCc2cccc(C(F)(F)F)c2)CC1`, `CSCCC(=O)N(C)CC1CCCN(CCc2cccc(C(F)(F)F)c2)C1` (stereo not drawn) is lower in “hERG current change (%, negative = inhibition) at 10uM” value: -64.3% for the first, -74.6% for the second.

Compared with `COC(=O)CCCC(=O)N(C)CC1CCCN(CCc2ccccc2C)C1` (stereo not drawn), `COC(=O)CCC(=O)N(C)CC1CCCN(CCc2cccc(C(F)(F)F)c2)C1` (stereo not drawn) is lower in “hERG current change (%, negative = inhibition) at 10uM” value: -53.6% for the first, -61.9% for the second.

Going from `CN(CC1CCCN(CCc2cccc(C(F)(F)F)c2)C1)C(=O)c1ccco1` (stereo not drawn) to `CN(CC1CCCN(CCc2cccc(C(F)(F)F)c2)C1)C(=O)c1ccc2nc[nH]c2c1` (stereo not drawn), the “hERG current change (%, negative = inhibition) at 10uM” value rises from -69.2% to -33.1%.

Going from `CC(=O)NCCC(=O)N(C)CC1CCN(CCc2cccc(C(F)(F)F)c2)CC1` to `CCOC(=O)C1CCCCN1Cc1cccc(C(F)(F)F)c1` (stereo not drawn), the “hERG current change (%, negative = inhibition) at 10uM” value rises from 2.52% to 6.43%.

Compared with `O=C(O)c1ccccc1NS(=O)(=O)c1cccc2nsnc12`, `NC(=O)c1ccsc1NC(=O)CCS(=O)(=O)c1ccccc1` is lower in “hERG current change (%, negative = inhibition) at 10uM” value: 18.3% for the first, 1.27% for the second.

Going from `Cc1ccc(/C=N/NC(=S)NCCc2ccccc2)s1` to `CCC(=O)N1CCN(c2ccc(Cl)cc2NC(=O)Cc2ccccc2)CC1`, the “hERG current change (%, negative = inhibition) at 10uM” value falls from 27.9% to -46.3%.

Compared with `Cc1ccc(CNC(=O)CSc2nc3ccsc3c(=O)n2NC(=O)c2ccccc2)cc1`, `O=C(CN(C(=O)c1csnn1)c1cccc2ccccc12)NCc1ccccc1` is higher in “hERG current change (%, negative = inhibition) at 10uM” value: -9.41% for the first, 0.271% for the second.

Going from `CCOC(=O)N1CCN(C(=O)C(CC(C)C)NS(=O)(=O)c2ccc3c(c2)oc(=O)n3C)CC1` (stereo not drawn) to `CCC(=O)Nc1cc(Cl)ccc1N1CCN(C(=O)CC)CC1`, the “hERG current change (%, negative = inhibition) at 10uM” value falls from -12.4% to -24.9%.

Going from `CSCCC(=O)NC1CCCN(CCc2ccccc2)C1` (stereo not drawn) to `CCC(=O)N1CCN(c2ccccc2NC(=O)Cc2ccccc2)CC1`, the “hERG current change (%, negative = inhibition) at 10uM” value rises from -38.2% to -29.1%.

Compared with `COc1cc(SC)ccc1C(=O)Nc1ccc(Br)cn1`, `COc1ccc(NC(=O)c2ccccc2[N+](=O)[O-])cc1` is lower in “hERG current change (%, negative = inhibition) at 10uM” value: 14.4% for the first, 9.48% for the second.

First: CC(=O)Nc1ccc(S(=O)(=O)N2CCCN(S(=O)(=O)c3ccc(C)cc3)CC2)cc1
Second: CC(=O)Nc1ccc(S(=O)(=O)N2CCCN(S(=O)(=O)c3ccc(NC(C)=O)cc3)CC2)cc1
The “hERG current change (%, negative = inhibition) at 10uM” value of the first is lower: -72.8% for the first, -0.406% for the second.

First: CC(=O)Nc1ccc(S(=O)(=O)N2CCC(c3nnc(-c4ccc(C)cc4)o3)CC2)cc1
Second: COc1ccc(-c2nnc(C3CCN(S(=O)(=O)c4ccccc4)CC3)o2)cc1
The “hERG current change (%, negative = inhibition) at 10uM” value of the first is lower: -51.1% for the first, -47.4% for the second.

Going from `COC(=O)NNC(=O)c1ccccc1C` to `CC(C)C(=O)N1CCN(c2ccccc2NC(=O)COc2ccccc2)CC1`, the “hERG current change (%, negative = inhibition) at 10uM” value falls from -11.7% to -57.6%.

First: Cc1ccc([N+](=O)[O-])cc1S(=O)(=O)Nc1ccccn1
Second: CC(=O)N1CCN(c2ccccc2NC(=O)COc2ccc(Cl)cc2Cl)CC1
The “hERG current change (%, negative = inhibition) at 10uM” value of the first is higher: 9.5% for the first, -22.3% for the second.

First: CCC(C)n1c(-c2cc(OC)c(OC)c(OC)c2)nc2nc3ccccc3nc21 (stereo not drawn)
Second: CCCn1c(-c2cc(OC)c(OC)c(OC)c2)nc2nc3ccccc3nc21
The “hERG current change (%, negative = inhibition) at 10uM” value of the first is lower: -50.9% for the first, -37.5% for the second.

First: CCCSC1=C(C#N)C(c2cccs2)CC(=O)N1 (stereo not drawn)
Second: CCC(=O)N1CCN(c2ccccc2NC(=O)Cc2ccc(Cl)cc2)CC1
The “hERG current change (%, negative = inhibition) at 10uM” value of the first is higher: 3.24% for the first, -68.6% for the second.

Going from `O=C(COc1ccccc1)Nc1ccccc1N1CCN(c2ccccc2)CC1` to `O=C(Cc1ccccc1)Nc1ccccc1N1CCN(c2ccccc2)CC1`, the “hERG current change (%, negative = inhibition) at 10uM” value rises from 1.02% to 11.9%.

Going from `CCC(=O)N1CCN(c2ccccc2NC(=O)COc2ccccc2Cl)CC1` to `CC(=O)N1CCN(c2ccccc2NC(=O)Cc2ccc(Cl)cc2)CC1`, the “hERG current change (%, negative = inhibition) at 10uM” value falls from -42.2% to -64.8%.

Compared with `CC(C)C(=O)N1CCN(c2ccccc2NC(=O)COc2ccc(C3CCCCC3)cc2)CC1`, `CCC(=O)N1CCN(c2ccc(Cl)cc2NC(=O)Cc2ccc(Cl)cc2)CC1` is lower in “hERG current change (%, negative = inhibition) at 10uM” value: -4.96% for the first, -54.5% for the second.

Source: paper PMC4336329 (PLoS ONE, 2015)
